# Test results as given in article PMC7862700, “An all-to-all approach to the identification of sequence-specific readers for epigenetic DNA modifications on cytosine”.
# Legend:
# Assay in all cases: DAPPL (digital affinity profiling via proximity ligation, sequencing); 10 mM Tris-HCl pH 7.5, 50 mM NaCl, 1 mM DTT, 4% glycerol, room temperature, 30 min; GST-TFs on glutathione beads, 16-mer random dsDNA library, 0.1% formaldehyde crosslink after washing; high values mean tight binding
# FEV = molecular target: T1, FEV (Homo sapiens, UniProt Q99581 1-238); settings: protein: recombinant; tags: N-terminal GST; dsDNA, one strand shown
# T1 sequence: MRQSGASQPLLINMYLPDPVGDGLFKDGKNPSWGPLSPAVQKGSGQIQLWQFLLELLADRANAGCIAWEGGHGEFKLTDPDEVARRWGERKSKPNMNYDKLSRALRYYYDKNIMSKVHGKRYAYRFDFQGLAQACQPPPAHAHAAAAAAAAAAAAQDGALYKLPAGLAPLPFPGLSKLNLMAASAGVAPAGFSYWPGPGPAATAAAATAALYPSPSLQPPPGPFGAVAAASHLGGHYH
# Method in brief: (§1)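 Human transcription factors were made in yeast as GST fusions, captured on glutathione beads and barcoded with DNA. With a tag-only sample included, the pool was incubated with 200 nmole of a random double-stranded 16-mer DNA library in Tris/NaCl/DTT/glycerol buffer at room temperature for 30 min, then crosslinked with 0.1% formaldehyde after washing, ligated by proximity, amplified and sequenced. For binding signal, each hexamer's read frequency for a factor is divided by its frequency for the tag-only sample.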
# ETV5 = ETV5 (Homo sapiens, UniProt P41161 1-510); settings: protein: recombinant; tags: N-terminal GST; dsDNA, one strand shown
# Sequence of ETV5 (P41161 whole entry): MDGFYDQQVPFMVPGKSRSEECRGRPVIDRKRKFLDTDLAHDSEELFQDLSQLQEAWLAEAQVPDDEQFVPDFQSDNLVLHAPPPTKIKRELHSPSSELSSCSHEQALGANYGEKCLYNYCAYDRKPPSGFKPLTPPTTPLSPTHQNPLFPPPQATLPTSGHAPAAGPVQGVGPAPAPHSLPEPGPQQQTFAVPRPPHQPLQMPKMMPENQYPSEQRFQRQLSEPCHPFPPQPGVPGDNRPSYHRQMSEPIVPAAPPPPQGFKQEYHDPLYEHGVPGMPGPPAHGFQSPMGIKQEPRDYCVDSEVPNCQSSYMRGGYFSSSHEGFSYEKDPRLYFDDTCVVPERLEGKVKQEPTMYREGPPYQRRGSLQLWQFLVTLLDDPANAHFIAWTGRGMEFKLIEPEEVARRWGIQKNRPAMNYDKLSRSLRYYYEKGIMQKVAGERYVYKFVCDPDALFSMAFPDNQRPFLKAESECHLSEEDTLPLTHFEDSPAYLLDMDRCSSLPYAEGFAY
# Method in brief: as §1
# HSF1 = HSF1 (Homo sapiens, UniProt Q00613 1-529); settings: protein: recombinant; tags: N-terminal GST; chain copies: 3; dsDNA, one strand shown
# Sequence of HSF1 (Q00613 whole entry): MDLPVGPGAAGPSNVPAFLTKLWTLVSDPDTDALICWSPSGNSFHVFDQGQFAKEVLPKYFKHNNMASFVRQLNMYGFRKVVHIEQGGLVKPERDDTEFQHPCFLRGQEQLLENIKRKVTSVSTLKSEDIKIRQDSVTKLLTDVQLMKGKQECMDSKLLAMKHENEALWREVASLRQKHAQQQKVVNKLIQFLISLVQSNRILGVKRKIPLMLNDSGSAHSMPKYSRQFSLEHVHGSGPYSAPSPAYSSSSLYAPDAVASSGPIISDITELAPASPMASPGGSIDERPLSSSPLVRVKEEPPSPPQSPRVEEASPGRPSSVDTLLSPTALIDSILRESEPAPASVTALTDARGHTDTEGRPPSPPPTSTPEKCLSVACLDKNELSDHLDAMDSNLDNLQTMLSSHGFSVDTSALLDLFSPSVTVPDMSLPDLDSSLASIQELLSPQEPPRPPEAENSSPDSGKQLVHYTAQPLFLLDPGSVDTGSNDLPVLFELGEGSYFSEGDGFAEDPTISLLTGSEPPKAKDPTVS
# Method in brief: as §1
# SPIC = molecular target: T2, SPIC (Homo sapiens, UniProt Q8N5J4 1-248); settings: protein: recombinant; tags: N-terminal GST; dsDNA, one strand shown
# T2 sequence: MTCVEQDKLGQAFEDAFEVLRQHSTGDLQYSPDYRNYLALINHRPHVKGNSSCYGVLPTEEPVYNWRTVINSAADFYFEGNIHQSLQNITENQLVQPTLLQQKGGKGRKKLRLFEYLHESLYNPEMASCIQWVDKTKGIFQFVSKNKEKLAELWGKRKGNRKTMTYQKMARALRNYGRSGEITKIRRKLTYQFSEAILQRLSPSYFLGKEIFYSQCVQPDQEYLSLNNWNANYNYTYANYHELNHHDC
# Method in brief: as §1
# ELF4 = ELF4 (Homo sapiens, UniProt Q99607 1-663); settings: protein: recombinant; tags: N-terminal GST; dsDNA, one strand shown
# Sequence of ELF4 (Q99607 whole entry): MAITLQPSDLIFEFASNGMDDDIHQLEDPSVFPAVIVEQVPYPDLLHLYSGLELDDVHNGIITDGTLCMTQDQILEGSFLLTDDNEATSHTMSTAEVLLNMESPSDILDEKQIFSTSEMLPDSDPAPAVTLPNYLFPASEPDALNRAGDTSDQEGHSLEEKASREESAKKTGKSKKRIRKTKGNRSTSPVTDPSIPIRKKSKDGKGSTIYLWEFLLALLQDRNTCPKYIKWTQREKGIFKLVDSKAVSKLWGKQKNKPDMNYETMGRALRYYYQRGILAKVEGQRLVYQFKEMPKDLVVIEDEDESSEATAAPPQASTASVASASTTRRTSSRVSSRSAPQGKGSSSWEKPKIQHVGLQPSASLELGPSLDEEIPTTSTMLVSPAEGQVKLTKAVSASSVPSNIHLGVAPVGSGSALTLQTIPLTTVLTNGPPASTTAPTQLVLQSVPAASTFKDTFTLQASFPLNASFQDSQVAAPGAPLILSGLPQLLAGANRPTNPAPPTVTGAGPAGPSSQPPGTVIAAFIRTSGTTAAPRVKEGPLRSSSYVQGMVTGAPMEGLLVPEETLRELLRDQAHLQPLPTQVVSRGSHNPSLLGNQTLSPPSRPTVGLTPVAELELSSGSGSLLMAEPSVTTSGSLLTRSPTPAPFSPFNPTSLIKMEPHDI
# Method in brief: as §1
# ELK4 = molecular target: T3, ELK4 (Homo sapiens, UniProt P28324-2 1-405); settings: protein: recombinant; tags: N-terminal GST; dsDNA, one strand shown
# T3 sequence: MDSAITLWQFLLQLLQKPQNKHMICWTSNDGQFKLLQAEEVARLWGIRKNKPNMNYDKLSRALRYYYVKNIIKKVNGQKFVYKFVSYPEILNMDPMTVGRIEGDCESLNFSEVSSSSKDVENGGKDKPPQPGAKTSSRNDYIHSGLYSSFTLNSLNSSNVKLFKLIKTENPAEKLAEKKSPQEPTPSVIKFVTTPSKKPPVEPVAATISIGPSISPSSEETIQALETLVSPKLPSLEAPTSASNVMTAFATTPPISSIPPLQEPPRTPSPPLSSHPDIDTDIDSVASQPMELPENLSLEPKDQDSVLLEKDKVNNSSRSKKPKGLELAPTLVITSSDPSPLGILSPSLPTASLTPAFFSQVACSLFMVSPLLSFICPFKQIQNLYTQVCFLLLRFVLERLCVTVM
# Method in brief: as §1
# ETV2 = molecular target: T4, ETV2 (Homo sapiens, UniProt O00321 1-342); settings: protein: recombinant; tags: N-terminal GST; dsDNA, one strand shown
# T4 sequence: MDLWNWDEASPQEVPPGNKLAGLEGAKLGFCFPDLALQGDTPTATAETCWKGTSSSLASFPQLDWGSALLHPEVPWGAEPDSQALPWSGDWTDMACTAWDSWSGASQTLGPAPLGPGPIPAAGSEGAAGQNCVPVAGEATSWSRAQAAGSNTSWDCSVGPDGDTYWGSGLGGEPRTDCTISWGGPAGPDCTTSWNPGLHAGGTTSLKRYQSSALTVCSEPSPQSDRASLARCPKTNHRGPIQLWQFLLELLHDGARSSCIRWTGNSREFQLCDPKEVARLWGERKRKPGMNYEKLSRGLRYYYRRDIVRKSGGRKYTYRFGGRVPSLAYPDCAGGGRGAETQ
# Method in brief: as §1
# ELF3 = molecular target: T5, ELF3 (Homo sapiens, UniProt P78545 1-371); settings: protein: recombinant; tags: N-terminal GST; dsDNA, one strand shown
# T5 sequence: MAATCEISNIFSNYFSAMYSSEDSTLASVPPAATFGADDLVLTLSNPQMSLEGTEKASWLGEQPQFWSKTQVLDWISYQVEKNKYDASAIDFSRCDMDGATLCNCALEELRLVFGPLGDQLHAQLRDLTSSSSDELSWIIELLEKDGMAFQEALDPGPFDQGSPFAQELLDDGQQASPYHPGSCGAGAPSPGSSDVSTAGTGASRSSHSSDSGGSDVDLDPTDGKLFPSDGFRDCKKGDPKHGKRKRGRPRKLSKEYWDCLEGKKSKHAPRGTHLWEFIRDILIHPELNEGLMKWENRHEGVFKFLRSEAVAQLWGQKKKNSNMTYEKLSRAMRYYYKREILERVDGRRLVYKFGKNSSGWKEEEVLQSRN
# Method in brief: as §1
# CRX = CRX (Homo sapiens, UniProt O43186 1-299); settings: protein: recombinant; tags: N-terminal GST; dsDNA, one strand shown
# Sequence of CRX (O43186 whole entry): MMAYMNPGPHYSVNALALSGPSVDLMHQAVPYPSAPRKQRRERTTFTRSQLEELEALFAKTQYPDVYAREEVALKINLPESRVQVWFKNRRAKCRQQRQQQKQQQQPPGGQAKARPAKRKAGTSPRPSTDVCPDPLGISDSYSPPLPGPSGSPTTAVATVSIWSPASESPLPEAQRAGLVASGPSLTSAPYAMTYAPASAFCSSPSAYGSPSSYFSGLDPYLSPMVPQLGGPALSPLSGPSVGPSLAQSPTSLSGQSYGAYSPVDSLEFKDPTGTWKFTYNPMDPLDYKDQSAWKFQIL
# Method in brief: as §1
# ETV1 = ETV1 (Homo sapiens, UniProt P50549 1-477); settings: protein: recombinant; tags: N-terminal GST; dsDNA, one strand shown
# Sequence of ETV1 (P50549 whole entry): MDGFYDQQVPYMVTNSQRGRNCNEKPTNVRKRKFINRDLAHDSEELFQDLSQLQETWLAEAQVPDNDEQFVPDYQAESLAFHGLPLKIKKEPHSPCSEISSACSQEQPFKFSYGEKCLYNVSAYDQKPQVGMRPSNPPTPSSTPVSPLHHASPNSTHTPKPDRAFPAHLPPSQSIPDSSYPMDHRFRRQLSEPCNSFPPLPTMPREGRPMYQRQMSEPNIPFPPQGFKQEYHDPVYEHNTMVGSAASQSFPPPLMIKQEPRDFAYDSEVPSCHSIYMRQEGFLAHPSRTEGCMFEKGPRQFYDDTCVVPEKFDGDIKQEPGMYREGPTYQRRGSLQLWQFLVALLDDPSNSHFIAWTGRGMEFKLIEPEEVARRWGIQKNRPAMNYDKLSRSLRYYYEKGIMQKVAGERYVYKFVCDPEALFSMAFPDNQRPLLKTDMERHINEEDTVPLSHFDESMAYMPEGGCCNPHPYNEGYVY
# Method in brief: as §1
# ERF = molecular target: T6, ERF (Homo sapiens, UniProt P50548 1-548); settings: protein: recombinant; tags: N-terminal GST; dsDNA, one strand shown
# T6 sequence: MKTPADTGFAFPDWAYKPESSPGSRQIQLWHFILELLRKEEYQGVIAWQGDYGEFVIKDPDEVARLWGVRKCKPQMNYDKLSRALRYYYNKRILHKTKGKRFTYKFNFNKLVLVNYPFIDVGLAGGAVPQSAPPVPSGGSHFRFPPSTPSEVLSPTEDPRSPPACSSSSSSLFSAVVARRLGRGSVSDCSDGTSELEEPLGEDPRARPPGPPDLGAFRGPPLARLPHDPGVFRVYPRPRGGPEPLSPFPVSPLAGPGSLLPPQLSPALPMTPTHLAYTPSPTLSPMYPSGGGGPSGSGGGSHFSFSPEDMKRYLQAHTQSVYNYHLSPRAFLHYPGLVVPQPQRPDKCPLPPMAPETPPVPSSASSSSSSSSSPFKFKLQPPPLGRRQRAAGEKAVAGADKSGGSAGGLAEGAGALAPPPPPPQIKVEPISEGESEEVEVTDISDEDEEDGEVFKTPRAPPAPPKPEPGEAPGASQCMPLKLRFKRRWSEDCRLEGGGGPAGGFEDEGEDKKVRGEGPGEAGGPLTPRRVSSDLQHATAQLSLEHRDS
# Method in brief: as §1
# ETV3L = molecular target: T7, ETV3L (Homo sapiens, UniProt Q6ZN32 1-361); settings: protein: recombinant; tags: N-terminal GST; dsDNA, one strand shown
# T7 sequence: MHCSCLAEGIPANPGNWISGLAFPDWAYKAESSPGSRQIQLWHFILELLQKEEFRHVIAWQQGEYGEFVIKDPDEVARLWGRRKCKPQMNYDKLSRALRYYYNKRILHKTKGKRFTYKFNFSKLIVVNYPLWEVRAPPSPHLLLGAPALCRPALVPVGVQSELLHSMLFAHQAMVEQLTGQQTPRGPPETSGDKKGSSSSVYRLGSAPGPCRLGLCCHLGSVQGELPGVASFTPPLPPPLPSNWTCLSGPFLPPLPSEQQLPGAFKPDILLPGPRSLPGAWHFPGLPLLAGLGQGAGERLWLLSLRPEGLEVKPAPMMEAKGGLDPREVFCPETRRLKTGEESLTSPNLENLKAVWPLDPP
# Method in brief: as §1
# ETS2 = molecular target: T8, ETS2 (Homo sapiens, UniProt P15036 1-469); settings: protein: recombinant; tags: N-terminal GST; dsDNA, one strand shown
# T8 sequence: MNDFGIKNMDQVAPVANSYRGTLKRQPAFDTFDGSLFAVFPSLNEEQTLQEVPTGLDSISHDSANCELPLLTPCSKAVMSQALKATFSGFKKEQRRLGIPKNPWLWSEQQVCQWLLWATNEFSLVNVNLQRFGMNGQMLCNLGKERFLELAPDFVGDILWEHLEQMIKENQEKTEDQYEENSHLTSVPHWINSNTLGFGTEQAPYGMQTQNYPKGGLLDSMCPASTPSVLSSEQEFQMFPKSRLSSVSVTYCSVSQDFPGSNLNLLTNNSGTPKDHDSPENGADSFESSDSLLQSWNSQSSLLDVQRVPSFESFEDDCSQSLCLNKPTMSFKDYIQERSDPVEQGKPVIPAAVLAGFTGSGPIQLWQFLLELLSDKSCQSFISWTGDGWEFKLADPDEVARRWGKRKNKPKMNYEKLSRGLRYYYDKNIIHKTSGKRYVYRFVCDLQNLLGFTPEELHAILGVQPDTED
# Method in brief: as §1
# SPDEF = molecular target: T9, SPDEF (Homo sapiens, UniProt O95238 1-335); settings: protein: recombinant; tags: N-terminal GST; dsDNA, one strand shown
# T9 sequence: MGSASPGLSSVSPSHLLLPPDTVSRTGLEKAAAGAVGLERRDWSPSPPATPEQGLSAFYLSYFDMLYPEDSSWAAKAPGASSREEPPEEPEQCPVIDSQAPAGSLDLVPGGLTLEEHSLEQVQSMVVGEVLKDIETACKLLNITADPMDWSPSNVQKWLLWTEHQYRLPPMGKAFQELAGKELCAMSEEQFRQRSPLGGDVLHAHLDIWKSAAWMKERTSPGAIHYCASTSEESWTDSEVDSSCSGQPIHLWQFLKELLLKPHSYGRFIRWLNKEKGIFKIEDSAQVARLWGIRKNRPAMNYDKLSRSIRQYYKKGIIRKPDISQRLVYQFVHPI
# Method in brief: as §1
# ETV7 = molecular target: T10, ETV7 (Homo sapiens, UniProt Q9Y603 1-341); settings: protein: recombinant; tags: N-terminal GST; dsDNA, one strand shown
# T10 sequence: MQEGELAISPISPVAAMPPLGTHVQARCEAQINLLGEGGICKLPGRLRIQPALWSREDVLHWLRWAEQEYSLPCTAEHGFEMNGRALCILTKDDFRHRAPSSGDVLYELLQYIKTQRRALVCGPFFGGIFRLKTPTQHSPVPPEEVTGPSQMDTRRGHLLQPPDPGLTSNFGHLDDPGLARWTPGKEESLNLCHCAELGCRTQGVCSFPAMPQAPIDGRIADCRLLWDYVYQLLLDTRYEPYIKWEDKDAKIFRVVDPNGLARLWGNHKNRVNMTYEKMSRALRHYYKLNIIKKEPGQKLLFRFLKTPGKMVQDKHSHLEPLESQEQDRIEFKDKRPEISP
# Method in brief: as §1
# ELF5 = molecular target: T11, ELF5 (Homo sapiens, UniProt Q9UKW6-2 1-255); settings: protein: recombinant; tags: N-terminal GST; dsDNA, one strand shown
# T11 sequence: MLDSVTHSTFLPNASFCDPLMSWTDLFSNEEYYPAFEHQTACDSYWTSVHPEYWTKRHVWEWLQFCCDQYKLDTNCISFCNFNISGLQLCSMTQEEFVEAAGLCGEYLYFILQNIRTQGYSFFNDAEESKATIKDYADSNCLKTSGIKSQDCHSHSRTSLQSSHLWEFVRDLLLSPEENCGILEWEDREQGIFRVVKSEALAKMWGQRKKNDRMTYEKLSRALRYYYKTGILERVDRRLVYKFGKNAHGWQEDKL
# Method in brief: as §1
# ETV3 = molecular target: T12, ETV3 (Homo sapiens, UniProt P41162-2 1-143); settings: protein: recombinant; tags: N-terminal GST; dsDNA, one strand shown
# T12 sequence: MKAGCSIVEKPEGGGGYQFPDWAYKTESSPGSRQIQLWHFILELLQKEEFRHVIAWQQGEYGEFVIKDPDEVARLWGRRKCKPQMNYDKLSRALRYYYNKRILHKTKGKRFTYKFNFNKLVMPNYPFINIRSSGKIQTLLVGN
# Method in brief: as §1
# ETV6 = ETV6 (Homo sapiens, UniProt P41212 1-452); settings: protein: recombinant; tags: N-terminal GST; dsDNA, one strand shown
# Sequence of ETV6 (P41212 whole entry): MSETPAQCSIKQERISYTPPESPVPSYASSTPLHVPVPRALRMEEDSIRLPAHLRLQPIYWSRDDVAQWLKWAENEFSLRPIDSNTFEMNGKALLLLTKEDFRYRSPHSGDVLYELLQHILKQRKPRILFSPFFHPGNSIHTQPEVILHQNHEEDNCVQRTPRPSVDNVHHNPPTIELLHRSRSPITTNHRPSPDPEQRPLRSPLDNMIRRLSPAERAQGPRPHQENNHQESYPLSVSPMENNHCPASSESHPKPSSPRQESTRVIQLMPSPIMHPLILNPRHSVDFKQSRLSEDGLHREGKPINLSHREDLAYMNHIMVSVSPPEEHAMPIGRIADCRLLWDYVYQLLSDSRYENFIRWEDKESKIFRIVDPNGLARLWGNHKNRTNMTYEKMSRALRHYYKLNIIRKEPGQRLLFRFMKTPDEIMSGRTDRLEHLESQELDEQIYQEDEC
# Method in brief: as §1
sequence,measurement,setting,value
TAAAGT,binding signal,FEV,"1.1 fold enrichment (6-mer frequency, TF over GST control)"
same,binding signal,ETV5,"1.13 fold enrichment (6-mer frequency, TF over GST control)"
same,binding signal,HSF1,"1.37 fold enrichment (6-mer frequency, TF over GST control)"
same,binding signal,SPIC,"1.13 fold enrichment (6-mer frequency, TF over GST control)"
same,binding signal,ELF4,"1.13 fold enrichment (6-mer frequency, TF over GST control)"
same,binding signal,ELK4,"1.27 fold enrichment (6-mer frequency, TF over GST control)"
same,binding signal,ETV2,"1.11 fold enrichment (6-mer frequency, TF over GST control)"
same,binding signal,ELF3,"1.13 fold enrichment (6-mer frequency, TF over GST control)"
same,binding signal,CRX,"1.75 fold enrichment (6-mer frequency, TF over GST control)"
same,binding signal,ETV1,"1.21 fold enrichment (6-mer frequency, TF over GST control)"
same,binding signal,ERF,"1.09 fold enrichment (6-mer frequency, TF over GST control)"
same,binding signal,ETV3L,"1.29 fold enrichment (6-mer frequency, TF over GST control)"
same,binding signal,ETS2,"1.22 fold enrichment (6-mer frequency, TF over GST control)"
same,binding signal,SPDEF,"1.15 fold enrichment (6-mer frequency, TF over GST control)"
same,binding signal,ETV7,"1.25 fold enrichment (6-mer frequency, TF over GST control)"
same,binding signal,ELF5,"1.17 fold enrichment (6-mer frequency, TF over GST control)"
same,binding signal,ETV3,"1.18 fold enrichment (6-mer frequency, TF over GST control)"
same,binding signal,ETV6,"1.09 fold enrichment (6-mer frequency, TF over GST control)"
